Measurements published in PubChem BioAssay (NCATS).
Inconclusive results are not listed. Calls of active or inactive are those of the source. Calls come from the whole dose curve; as a rule, active = well fitted inhibition curve with a large enough effect; inconclusive = small, poorly fitted or top-dose-only effect; inactive = flat fitted curve, though single readings scatter.

Columns and labels:
Assay in all cases: qHTS profiling for inhibitors of Plasmodium falciparum proliferation (AID 504749); note: nearly all actives have a fitted effect of over 60% in size
Details in all cases: P. falciparum in erythrocytes, SYBR Green DNA, 72 h; series mostly up to 28.7 µM
[1] = tested on: CP266
Procedure, shortened: (§1)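 SYBR Green fluorescence (ex 485 nm, em 535 nm) reports parasite DNA after 72 h compound exposure of infected red cells at 0.3% parasitemia, 2.5% hematocrit; signal normalized to 0.29 uM artemisinin and vehicle wells.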

[2] = tested on: CP268
Procedure, shortened: as §1

[3] = tested on: CP269
Procedure, shortened: as §1

[4] = tested on: CP286
Procedure, shortened: as §1

[5] = tested on: CP291
Procedure, shortened: as §1

[6] = tested on: CP297
Procedure, shortened: as §1

[7] = tested on: CP305
Procedure, shortened: as §1

[8] = tested on: CP315
Procedure, shortened: as §1

[9] = tested on: CP325
Procedure, shortened: as §1

[10] = tested on: CP329
Procedure, shortened: as §1

[11] = tested on: CP335
Procedure, shortened: as §1

[12] = tested on: DIV14
Procedure, shortened: as §1

[13] = tested on: DIV17
Procedure, shortened: as §1

[14] = tested on: DIV30
Procedure, shortened: as §1

[15] = tested on: Dd2
Procedure, shortened: as §1

[16] = tested on: ECU
Procedure, shortened: as §1

[17] = tested on: FAB9
Procedure, shortened: as §1

[18] = tested on: GB4
Procedure, shortened: as §1

[19] = tested on: HB3
Procedure, shortened: as §1

[20] = tested on: ICS
Procedure, shortened: as §1

[21] = tested on: JCK
Procedure, shortened: as §1

[22] = tested on: N140
Procedure, shortened: as §1

[23] = tested on: P93_24
Procedure, shortened: as §1

[24] = tested on: P94_40
Procedure, shortened: as §1

[25] = tested on: PAD
Procedure, shortened: as §1

[26] = tested on: PC15
Procedure, shortened: as §1

[27] = tested on: PC26
Procedure, shortened: as §1

[28] = tested on: PC49
Procedure, shortened: as §1

[29] = tested on: SC27B
Procedure, shortened: as §1

[30] = tested on: TAB109
Procedure, shortened: as §1

[31] = tested on: TAB113
Procedure, shortened: as §1

[32] = tested on: TAB165
Procedure, shortened: as §1

[33] = tested on: W2
Procedure, shortened: as §1

Measured: Potency

CCOC(=O)C(CS)NCCN[C@@H](CS)C(=O)OCC (stereo partly drawn)
inactive: all assays above
